The values below come from the supplement of paper PMC11732987, “Enantioselective OTUD7B fragment discovery through chemoproteomics screening and high-throughput optimisation” (Communications Chemistry, 2025).

What all share (assay): log2 ratio of Biotin-Ahx-Ub-VS probe labelling (fragment/DMSO); higher = less target engagement (more negative = stronger competition), active = hit call of the paper (q ≤ 0.05, log2 ratio ≤ -1)
Conditions in all cases: compound concentration: 200 uM; treatment time: 3 h

One experiment deals with T1, USP42 (UniProt Q9H9J4).
T1 sequence (whole entry): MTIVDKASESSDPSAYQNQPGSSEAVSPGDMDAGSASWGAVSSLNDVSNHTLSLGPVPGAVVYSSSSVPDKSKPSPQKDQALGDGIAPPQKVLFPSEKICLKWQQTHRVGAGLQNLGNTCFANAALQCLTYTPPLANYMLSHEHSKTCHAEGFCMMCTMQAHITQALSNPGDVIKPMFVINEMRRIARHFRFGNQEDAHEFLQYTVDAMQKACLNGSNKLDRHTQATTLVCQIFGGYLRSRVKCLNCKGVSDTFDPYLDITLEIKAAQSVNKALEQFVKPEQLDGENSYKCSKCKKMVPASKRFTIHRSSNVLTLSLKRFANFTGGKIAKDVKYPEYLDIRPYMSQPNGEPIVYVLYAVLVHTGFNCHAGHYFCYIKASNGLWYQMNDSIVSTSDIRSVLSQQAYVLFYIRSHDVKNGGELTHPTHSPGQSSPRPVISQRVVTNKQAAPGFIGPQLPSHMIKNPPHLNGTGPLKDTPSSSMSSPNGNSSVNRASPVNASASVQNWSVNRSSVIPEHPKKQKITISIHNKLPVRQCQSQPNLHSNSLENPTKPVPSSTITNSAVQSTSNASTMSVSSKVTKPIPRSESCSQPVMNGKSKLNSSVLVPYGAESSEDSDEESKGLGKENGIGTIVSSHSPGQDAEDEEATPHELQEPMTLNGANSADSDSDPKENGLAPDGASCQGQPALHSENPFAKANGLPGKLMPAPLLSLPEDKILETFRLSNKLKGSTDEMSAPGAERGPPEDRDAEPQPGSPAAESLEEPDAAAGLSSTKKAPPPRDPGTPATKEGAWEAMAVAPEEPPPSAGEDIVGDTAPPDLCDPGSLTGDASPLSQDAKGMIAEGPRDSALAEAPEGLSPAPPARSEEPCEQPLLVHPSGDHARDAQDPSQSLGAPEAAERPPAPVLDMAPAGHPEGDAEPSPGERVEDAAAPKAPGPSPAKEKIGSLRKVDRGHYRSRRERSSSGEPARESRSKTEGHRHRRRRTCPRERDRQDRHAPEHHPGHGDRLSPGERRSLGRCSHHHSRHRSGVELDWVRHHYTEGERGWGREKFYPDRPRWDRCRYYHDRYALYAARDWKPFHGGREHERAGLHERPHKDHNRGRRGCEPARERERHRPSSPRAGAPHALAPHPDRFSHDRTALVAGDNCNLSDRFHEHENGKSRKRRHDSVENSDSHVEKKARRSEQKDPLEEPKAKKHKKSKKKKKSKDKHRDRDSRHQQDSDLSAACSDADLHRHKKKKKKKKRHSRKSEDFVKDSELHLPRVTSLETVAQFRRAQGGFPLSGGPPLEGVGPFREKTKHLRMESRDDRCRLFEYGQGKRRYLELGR
In a few lines:
(§1)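 Labelled DUBs from HEK293T lysate were NeutrAvidin-enriched, digested with LysC and trypsin, and run by diaPASEF LC-MS/MS. Before that, each 495 µg sample in Tris/CHAPS/IGEPAL buffer with protease inhibitors was treated in triplicate with fragment at 200 µM or vehicle for 3 h, then with Biotin-Ahx-Ub-VS at 0.5 µM final for 1 h. Values are average log2 ratios of fragment over vehicle by unpaired t-test, based on global-median-normalised Spectronaut label-free quantities from proteins with ≥2 unique peptides.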

The target of the next experiment is USP46 (UniProt P62068). A digest of the protocol:
as §1

The next experiment concerns the target T2, USP47 (UniProt Q96K76).
T2 sequence (whole entry): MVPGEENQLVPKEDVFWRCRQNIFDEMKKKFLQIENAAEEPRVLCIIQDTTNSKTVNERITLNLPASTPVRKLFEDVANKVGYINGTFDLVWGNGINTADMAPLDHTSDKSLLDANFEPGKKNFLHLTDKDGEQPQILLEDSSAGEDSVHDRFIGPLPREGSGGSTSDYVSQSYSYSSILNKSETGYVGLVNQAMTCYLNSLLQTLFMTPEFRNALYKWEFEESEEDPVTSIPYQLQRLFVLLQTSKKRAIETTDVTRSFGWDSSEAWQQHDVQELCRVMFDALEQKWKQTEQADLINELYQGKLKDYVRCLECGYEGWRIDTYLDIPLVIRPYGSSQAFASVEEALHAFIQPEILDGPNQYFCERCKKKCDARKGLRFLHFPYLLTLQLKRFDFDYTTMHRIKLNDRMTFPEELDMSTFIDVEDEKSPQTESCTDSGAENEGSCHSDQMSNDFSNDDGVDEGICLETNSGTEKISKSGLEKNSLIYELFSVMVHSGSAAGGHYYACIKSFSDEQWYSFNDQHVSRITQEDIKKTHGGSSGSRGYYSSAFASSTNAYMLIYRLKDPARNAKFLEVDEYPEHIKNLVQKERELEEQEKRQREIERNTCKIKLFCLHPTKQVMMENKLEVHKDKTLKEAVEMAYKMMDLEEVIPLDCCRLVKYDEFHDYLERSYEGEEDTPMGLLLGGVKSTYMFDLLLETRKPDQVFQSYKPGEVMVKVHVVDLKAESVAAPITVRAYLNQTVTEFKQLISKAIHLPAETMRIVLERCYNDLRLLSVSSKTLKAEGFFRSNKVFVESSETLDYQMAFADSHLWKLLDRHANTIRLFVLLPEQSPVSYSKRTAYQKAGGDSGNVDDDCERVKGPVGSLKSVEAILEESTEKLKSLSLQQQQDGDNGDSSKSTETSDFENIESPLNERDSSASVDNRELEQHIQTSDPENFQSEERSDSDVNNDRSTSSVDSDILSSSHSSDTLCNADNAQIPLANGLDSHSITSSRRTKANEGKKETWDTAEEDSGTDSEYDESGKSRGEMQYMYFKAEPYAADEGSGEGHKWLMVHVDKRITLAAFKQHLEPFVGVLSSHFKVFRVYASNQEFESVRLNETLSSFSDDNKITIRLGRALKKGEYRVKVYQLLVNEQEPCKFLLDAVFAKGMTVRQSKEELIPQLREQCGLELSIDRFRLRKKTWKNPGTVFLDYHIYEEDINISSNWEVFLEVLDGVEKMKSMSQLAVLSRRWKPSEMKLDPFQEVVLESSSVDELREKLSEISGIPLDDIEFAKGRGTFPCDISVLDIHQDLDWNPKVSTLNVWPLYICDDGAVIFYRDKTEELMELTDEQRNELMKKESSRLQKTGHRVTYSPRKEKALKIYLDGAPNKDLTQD
A digest of the protocol: as §1

The target of the next experiment is T3, USP48 (UniProt Q86UV5).
T3 sequence (whole entry): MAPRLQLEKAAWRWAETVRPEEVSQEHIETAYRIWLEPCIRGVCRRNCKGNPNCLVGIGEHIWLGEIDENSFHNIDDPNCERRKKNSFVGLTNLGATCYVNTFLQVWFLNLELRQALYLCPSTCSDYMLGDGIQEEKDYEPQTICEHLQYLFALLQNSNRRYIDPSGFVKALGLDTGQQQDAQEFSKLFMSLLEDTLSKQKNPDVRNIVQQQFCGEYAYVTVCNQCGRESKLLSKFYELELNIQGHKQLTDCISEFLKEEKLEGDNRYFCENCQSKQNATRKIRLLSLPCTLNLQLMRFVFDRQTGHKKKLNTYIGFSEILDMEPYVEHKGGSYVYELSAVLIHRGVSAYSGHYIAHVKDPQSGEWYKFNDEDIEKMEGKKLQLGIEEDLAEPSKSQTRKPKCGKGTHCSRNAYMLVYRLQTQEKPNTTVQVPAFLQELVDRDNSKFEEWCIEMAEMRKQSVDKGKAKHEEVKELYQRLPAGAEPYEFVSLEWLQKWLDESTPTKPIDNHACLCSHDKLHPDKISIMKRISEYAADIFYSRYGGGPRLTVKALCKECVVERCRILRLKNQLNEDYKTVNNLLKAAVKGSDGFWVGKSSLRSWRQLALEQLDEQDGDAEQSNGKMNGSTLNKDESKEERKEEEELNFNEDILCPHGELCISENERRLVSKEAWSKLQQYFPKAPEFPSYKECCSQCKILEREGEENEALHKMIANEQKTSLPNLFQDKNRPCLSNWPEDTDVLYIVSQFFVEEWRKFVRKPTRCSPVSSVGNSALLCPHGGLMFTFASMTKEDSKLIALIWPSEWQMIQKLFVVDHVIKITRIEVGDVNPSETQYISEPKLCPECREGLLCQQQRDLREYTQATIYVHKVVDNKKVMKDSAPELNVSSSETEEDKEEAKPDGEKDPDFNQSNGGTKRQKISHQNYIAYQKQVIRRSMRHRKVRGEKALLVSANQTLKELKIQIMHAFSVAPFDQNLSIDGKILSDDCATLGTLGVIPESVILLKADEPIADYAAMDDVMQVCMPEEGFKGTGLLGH
In a few lines: as §1

A further experiment deals with T4, USP5 (UniProt P45974).
T4 sequence (whole entry): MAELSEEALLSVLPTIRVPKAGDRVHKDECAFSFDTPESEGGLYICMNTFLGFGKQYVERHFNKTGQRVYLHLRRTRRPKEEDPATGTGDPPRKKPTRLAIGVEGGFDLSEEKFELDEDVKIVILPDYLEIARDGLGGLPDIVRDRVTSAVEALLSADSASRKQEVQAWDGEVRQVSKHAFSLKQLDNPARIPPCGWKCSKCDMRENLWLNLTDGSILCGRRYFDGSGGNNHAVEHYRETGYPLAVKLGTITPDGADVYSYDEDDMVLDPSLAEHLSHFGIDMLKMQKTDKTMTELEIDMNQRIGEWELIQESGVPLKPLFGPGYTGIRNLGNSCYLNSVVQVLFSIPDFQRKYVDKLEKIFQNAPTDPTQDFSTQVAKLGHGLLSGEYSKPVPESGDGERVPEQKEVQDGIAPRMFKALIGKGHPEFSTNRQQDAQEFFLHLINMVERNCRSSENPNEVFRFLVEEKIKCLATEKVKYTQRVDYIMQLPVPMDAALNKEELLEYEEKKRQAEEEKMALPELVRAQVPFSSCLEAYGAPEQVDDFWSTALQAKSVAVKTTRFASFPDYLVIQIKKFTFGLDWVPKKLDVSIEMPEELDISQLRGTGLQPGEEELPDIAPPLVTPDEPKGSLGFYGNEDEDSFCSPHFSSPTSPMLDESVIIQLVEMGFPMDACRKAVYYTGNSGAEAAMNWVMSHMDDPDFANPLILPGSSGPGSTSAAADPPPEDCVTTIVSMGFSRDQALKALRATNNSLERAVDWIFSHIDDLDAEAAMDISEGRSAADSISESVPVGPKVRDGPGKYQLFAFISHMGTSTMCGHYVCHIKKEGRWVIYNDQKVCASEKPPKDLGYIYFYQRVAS
A digest of the protocol:
as §1

Unmarked numbers belong to inactive results.

USP46, sequence (P62068 whole entry): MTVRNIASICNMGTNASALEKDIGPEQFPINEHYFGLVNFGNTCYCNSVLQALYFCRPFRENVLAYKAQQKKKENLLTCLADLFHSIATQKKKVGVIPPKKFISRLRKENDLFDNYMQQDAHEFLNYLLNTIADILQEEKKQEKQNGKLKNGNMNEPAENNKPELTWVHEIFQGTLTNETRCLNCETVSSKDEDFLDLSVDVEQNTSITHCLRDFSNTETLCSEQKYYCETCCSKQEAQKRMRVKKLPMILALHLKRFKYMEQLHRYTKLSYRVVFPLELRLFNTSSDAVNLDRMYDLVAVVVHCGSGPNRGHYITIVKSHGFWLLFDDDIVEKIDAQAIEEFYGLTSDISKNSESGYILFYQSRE

As for `O=C(CCl)N(Cc1ccsc1)C1CC1`, the “log2 ratio of Biotin-Ahx-Ub-VS probe labelling” value with USP42 is -0.0609; in the experiment with USP46, 0.201; with USP47, -0.631; with USP48, -1.14 (active); with USP5 it was 0.243.
